The entries come from a sample that favours hits as a whole.
RORg inh = inhibitors of mouse ROR gamma transcriptional activity | AID 2551 | Potency, µM (top dose mostly 53.6 µM), actives largely listed as inhibitors | Drosophila S2 Gal4-RORgamma UAS-luciferase reporter, 20 h | 310,000 tested, 5.4% active | P51450; further: nearly all actives have a fitted effect of over 60% in size
Target sequence (P51450 whole entry, looked up, the tested form may be a part): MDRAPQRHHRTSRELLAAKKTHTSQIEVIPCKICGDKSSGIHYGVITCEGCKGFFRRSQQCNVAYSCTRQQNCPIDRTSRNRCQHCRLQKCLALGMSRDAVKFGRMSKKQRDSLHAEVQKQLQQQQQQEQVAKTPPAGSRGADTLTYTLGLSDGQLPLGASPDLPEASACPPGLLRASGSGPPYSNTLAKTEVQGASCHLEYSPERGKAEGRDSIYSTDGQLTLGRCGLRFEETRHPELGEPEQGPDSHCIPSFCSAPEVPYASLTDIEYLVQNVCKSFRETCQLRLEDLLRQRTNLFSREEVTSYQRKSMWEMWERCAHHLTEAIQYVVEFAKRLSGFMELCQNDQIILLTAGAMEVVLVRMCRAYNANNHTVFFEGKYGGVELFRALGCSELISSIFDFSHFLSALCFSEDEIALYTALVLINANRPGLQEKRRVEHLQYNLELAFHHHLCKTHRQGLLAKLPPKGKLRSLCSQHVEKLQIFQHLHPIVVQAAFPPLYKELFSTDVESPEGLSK
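Luciferase reporter read in Schneider cells carrying Gal4-RORγ (mouse) and UAS-Photinus luciferase; cells given compound 1 h before 700 uM copper sulfate induction, then incubated 20 h at ambient temperature.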
VP16 counter = Gal4-VP16 reporter inhibition counter-screen; Potency, µM (titrated, usually from 53.6 µM), usual class: inhibitors; 310,000 tested, 3.5% active; Drosophila S2 Gal4-VP16 UAS-luciferase, luminescence, 20 h;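 further: Gal4-VP16 expression switched on by copper sulfate through the metallothionein promoter; nearly all actives have a fitted effect of over 50% in size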
Giardia kill = Giardia lamblia killing. Giardia lamblia trophozoite viability. 340,000 tested, 0.15% active. AID 540267. activity change, % at 7.66 µM, hits read low; in the data active means activity change below about -80%; inconclusive means between about -30% and that limit;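 further: parasites exposed to compound for two days anaerobically before the ATP read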
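Giardia trophozoites, 100 cells per well, were exposed to compounds for 48 hrs at 37 deg C under anaerobic conditions; viability was then read as ATP content by bioluminescence after 15-30 min at room temperature.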
a7 integrin act = activators of alpha7 integrin expression for muscular dystrophy | alpha7betagal myoblasts, beta-gal FDG fluorescence, 48 h | Potency, µM (top dose mostly 38.3 µM), most hits filed as activators | 350,000 tested, 0.064% active | AID 624291; further: nearly all actives have a fitted effect of over 60% in size
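Alpha7betagal+/- myoblasts (passage 13) were plated 16-24 hr, then exposed to compounds (1:260 dilution of DMSO stock) for 48 hours at 37C. After MPER lysis, β-galactosidase reporter activity was read as FDG fluorescence (ex 480/em 540) after 30 minutes.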
ERG-DNA inh = inhibitors of human ERG Ets domain-DNA interaction | P11308 | fluorescence polarization, His-ERG Ets domain / labelled DNA | Potency, µM (titrated, usually from 76.9 µM), usual class: inhibitors | 370,000 tested, 0.028% active; active means well fitted inhibition curve with a large enough effect in the polarisation, with a control signal flat; inconclusive means small, poorly fitted or top-dose-only effect, or effect the other way, or a change in a side signal; inactive means no such curve, though single readings can be large or run the other way; the % refers to the polarisation;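 further: polarization taken with two DNA probes labelled with fluorescein and Texas red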
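His-tagged ERG Ets domain (1 uM in the protein solution; 300mM KCl, 50mM Tris-HCl, 1mM EDTA, 1mM DTT, pH 7.5) received compound, then a probe mix of 5 nM fluorescein-DNA and 100nM Texas-615-DNA. Fluorescence polarization was read for both dyes.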
Large screens that a line does not name were inactive. Unless noted, the call rests on the fitted dose curve; in most records, active means well fitted curve in the direction sought with a large enough effect; inconclusive means small, poorly fitted or top-dose-only effect, or another doubt; inactive means no such curve, though single readings can be large; an effect the other way counts as inactive or inconclusive.

CCCCOc1ccc(Br)cc1CSC(=N)N	RORg inh inconclusive, VP16 counter 10µM
CCCOc1cccc(C(=O)NC(=S)Nc2cccc(NC(=O)c3ccccc3Cl)c2)c1	RORg inh inconclusive, VP16 counter inconclusive
Cc1cccc(C)c1NC(=S)N(CCCN1CCN(C)CC1)Cc1cccs1	none
CC(C)CCn1c(=O)c2ccccc2n2c(CN3CCOCC3)nnc12	none
FC(F)(F)c1ccccc1C1C2=C(Nc3ncnn31)c1ccccc1CCC2 (centres undefined)	VP16 counter 4.47µM (no result: Giardia kill, a7 integrin act, ERG-DNA inh)
C[C@H](NC(=O)c1ccco1)C(=O)Nc1nc(-c2ccccn2)cs1	none (no result: RORg inh, VP16 counter)
COc1ccccc1NC(=O)CC(=O)Nc1ccccc1OC	none
CCOC(=O)c1nn(-c2ccccc2)c(=O)c2c(N)scc12	none
O=S(=O)(c1cccc(C(F)(F)F)c1)N1CCN(c2nc(-c3cccs3)nc3cc(Cl)ccc23)CC1	none (no result: RORg inh, VP16 counter, a7 integrin act, ERG-DNA inh)
NC(=S)N/N=C\c1ccccc1OCc1ccccc1	RORg inh 2.2µM, VP16 counter 3.5µM
COc1ccc(C(=O)NC(=S)Nc2ccc(CN3CCOCC3)cc2)cc1	RORg inh 11µM, VP16 counter inconclusive
CCc1sc(C(=O)Nc2cccc(C(C)=O)c2)cc1C	RORg inh 7.9µM, VP16 counter inconclusive
CCCCOc1ccccc1NC(=O)CC1Nc2ccccc2NC1=O (centres undefined)	RORg inh 10µM, VP16 counter inconclusive (no result: ERG-DNA inh)
CCC1=NN2C(=N)/C(=C\c3cccn3-c3ccc(C)c(C)c3)C(=O)N=C2S1	RORg inh 28.2µM, Giardia kill inconclusive
COc1cc(NCCCC(C)N)c2ncccc2c1 (centres undefined)	RORg inh 2.2µM, VP16 counter inconclusive, ERG-DNA inh inconclusive
Cc1ccc(Cc2ccc(C(=O)NNC(N)=S)o2)cc1	RORg inh 10µM
COc1ccccc1-c1nccc(NCc2cccs2)n1	none (no result: Giardia kill, a7 integrin act, ERG-DNA inh)
COC(=O)Cc1ccc(NC(=S)N2CCCC(CO)C2)cc1 (centres undefined)	RORg inh 11.2µM, VP16 counter 7.94µM, Giardia kill inconclusive
Cc1ccccc1Nc1ncnc2c1cnn2-c1ccccc1	RORg inh inconclusive, VP16 counter 16µM
COc1ccc(NC2=NC(=S)N(c3ccc(C)cc3)C23CCCCC3)cc1	RORg inh 0.56µM
CCOC(=O)C1c2cccc(O)c2CCN1C(C)=O (centres undefined)	none (no result: RORg inh, VP16 counter, Giardia kill, ERG-DNA inh)
CC(C)N(Cc1nccn1C)C(=O)c1cc(COc2ccc3ncccc3c2)on1	VP16 counter inconclusive
N#CC1=C(N)N(c2ncn[nH]2)C2=C(C(=O)CCC2)C1c1ccc(F)cc1 (centres undefined)	none
CC1=C/C(=N\NC(=O)c2ccc(O)cc2)CC1	RORg inh 12.6µM, VP16 counter inconclusive
Cc1ccc(C(O)(C(=O)NN(C(=O)c2ccccc2)c2ccccc2)c2ccc(C)cc2)cc1	none
O=C(CSc1nnc(-c2cccc(F)c2)o1)Nc1nncs1	RORg inh 12.6µM, VP16 counter inconclusive
Cc1ccc(C)c(N2C(=O)CC(Cc3ccccc3)C2=O)c1 (centres undefined)	none
Cc1cc2ncc(-c3ccc(Cl)cc3)c(N)n2n1	RORg inh inconclusive, VP16 counter inconclusive
O=C1C[C@H](c2ccc(-c3ccccc3)cc2)N1S(=O)(=O)c1ccccc1[N+](=O)[O-]	none (no result: a7 integrin act, ERG-DNA inh)
O=C(CN1CCOCC1)NCc1cc([N+](=O)[O-])ccc1O	a7 integrin act 13µM
S=c1[nH]nc(COc2ccccc2)n1/N=C/C=C/c1ccco1	none
CN1CCN(C(c2cccs2)c2nnnn2Cc2ccc(F)cc2)CC1 (centres undefined)	none
Cc1ccc(OCC(=O)NC(=S)Nc2ccc(Br)c(C)n2)cc1	RORg inh 2.51µM, a7 integrin act inconclusive (no result: ERG-DNA inh)
c1ccc(-n2ncc3c(NCc4cccnc4)ncnc32)cc1	VP16 counter 1.4µM (no result: RORg inh)
Cc1ccc(C)c(Cn2c(=O)n(CCCC(=O)NCCc3ccc(Cl)cc3)c(=O)c3ccccc32)c1	none (no result: RORg inh, VP16 counter, Giardia kill, a7 integrin act)
O=C(NC(=S)Nc1ccc2c(c1)OCCO2)c1ccccc1F	RORg inh 10µM, VP16 counter inconclusive
COc1ccc(Cl)cc1Nc1nc(-c2sc(NC(=O)C(C)(C)C)nc2C)cs1	RORg inh inconclusive, VP16 counter 7.1µM
CCCCC(CC)C/C=C1\CC(C(=O)OCC)Oc2ccccc21 (centres undefined) (tested in a mixture with another compound)	RORg inh 1.58µM (no result: Giardia kill, a7 integrin act, ERG-DNA inh)
CCc1c(C#N)c(SCCC(=O)Nc2ccc(F)cc2)nc2c1C(=O)CC(C)(C)C2	none
COc1ccc([C@H]2Oc3cc(O)cc(O)c3C(=O)C2[C@@H]2C(=O)c3c(O)cc(O)cc3O[C@@H]2c2ccc(OC)cc2)cc1 (some centres undefined)	VP16 counter 22µM
CCCOc1ccc(C(=O)NC(=S)Nc2nc3ccccc3s2)cc1	RORg inh 0.79µM, VP16 counter inconclusive (no result: ERG-DNA inh)
COc1ccc(NC2=NC(=S)N(c3cccc(C)c3)C23CCCCC3)cc1	RORg inh 2µM, VP16 counter inconclusive
Cc1cc(C)c2sc(NC(=O)c3ccc(N4C(=O)CCC4=O)cc3)nc2c1	RORg inh 0.112µM, VP16 counter inconclusive
Cc1ccc(/C=N/Nc2nc3ccccc3[nH]2)s1	RORg inh 4.5µM, VP16 counter 5µM
C=CC[C@@H]1C=C[C@@H](O/N=C\c2ccc(C(=O)N3[C@H](c4ccc(C)cc4)[C@@H](C)CC[C@H]3C(=O)OC)cc2)[C@@H](CO)O1	none (no result: Giardia kill, a7 integrin act, ERG-DNA inh)
COc1ccc(/C=N/NC(=O)c2cccc([N+](=O)[O-])c2)cc1OS(=O)(=O)c1ccc(C)cc1	RORg inh 3.98µM, VP16 counter inconclusive
CCc1ccccc1NC(=S)N=Nc1c(O)n(C)c2ccc(S(=O)(=O)N3CCOCC3)cc12	RORg inh 1.12µM, VP16 counter 4.47µM
O=[N+]([O-])c1ccccc1C=NNC(=S)NN=Cc1ccccc1[N+](=O)[O-]	none (no result: RORg inh, VP16 counter)
COc1cc(NC(=O)c2ccccc2Cl)c2ncccc2c1	none
COc1cccc(-n2nnnc2SCC(=O)N2CCCc3ccccc32)c1	RORg inh 20µM, VP16 counter inconclusive
C=CCC1(O)C=CCC2C3C4C(OC(C)(C)C)C2C1C34 (centres undefined)	none (no result: Giardia kill, a7 integrin act, ERG-DNA inh)
CCN(C(=O)CN1C(=O)/C(=C/c2ccccc2F)SC1=S)C1CCS(=O)(=O)C1 (centres undefined)	RORg inh 10µM
CCOC(=O)Cc1csc(NC(=O)CSc2nnc(-c3ccc(C)cc3)o2)n1	RORg inh 11.2µM, VP16 counter inconclusive
CCOc1cc(C2C(C(=O)N3CCCCC3)=C(C)NC3=C2C(=O)CCC3)cc(Br)c1O (centres undefined)	none
O=C(NC(=S)Nc1cccc2c(O)cccc12)c1ccco1	none
CC(=O)Nc1ccc(C2C(=O)c3ccccc3C2=O)cc1	none
Cc1cnc(Nc2nc3ccccc3o2)nc1C(=O)Nc1cccc(C(F)(F)F)c1	RORg inh inconclusive, VP16 counter inconclusive
COc1ccc(-c2csc(CCn3nc(C)cc3C)n2)cc1OC	none
O=C(O)CSCC(=O)Nc1ccc(C2CCCCC2)cc1	RORg inh 2.24µM, VP16 counter 3.16µM
OC1(c2ccc(Cl)c(C(F)(F)F)c2)CCN(CCCC(c2ccc(F)cc2)c2ccc(F)cc2)CC1	RORg inh 13µM, VP16 counter 10µM (no result: Giardia kill, a7 integrin act, ERG-DNA inh)
CC(=O)N1CCc2nc3sc(C(=O)c4ccc(F)cc4)c(N)c3c(C(F)(F)F)c2C1	none (no result: RORg inh, VP16 counter, Giardia kill, a7 integrin act)
CCc1nc(N2CCCCC2C)c2oc3ccccc3c2n1 (centres undefined)	RORg inh 18µM, VP16 counter inconclusive
Cc1cc(NC(=O)c2ccc(C)c([N+](=O)[O-])c2)no1	RORg inh 6.31µM
Cc1ccc(C(O)C2=CCCC2=O)cc1 (centres undefined)	none (no result: Giardia kill, a7 integrin act, ERG-DNA inh)
